This passage reports Potency, activity change, negative = inhibition and activity change, negative = cytotoxicity results from PubChem BioAssay (NCATS).

Results filed as inconclusive are left out. Calls of active or inactive are those of the source. Calls follow the shape of the full dose curve. Peptide text beside a SMILES is read from it.

Assay [1] can be described thus: Cytotoxicity counterscreen for inhibitors of SARS-CoV-2 cell entry (AID 1645845). Also: nearly all actives have a fitted effect of over 50% in size. As to activity change, negative = cytotoxicity: % is scaled to controls: 0 for no effect and ±100 for the full control effect. To be noted: outcome: dose series up to 57.1 µM unless noted. A digest of the protocol: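 ATP-content luminescence (ATPLite 1step, 15 min RT) read after 48 h compound exposure of Expi293F cells stably expressing human ACE2; normalized to cells-only wells and media-only wells.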

Assay [2] in a line: Primary qHTS to identify inhibitors of SARS-CoV-2 cell entry (AID 1645846). Also: nearly all actives have a fitted effect of over 45% in size. To be noted: SARS-CoV-2 pseudovirus cell entry assay, luminescence; activity change, negative = inhibition: at 57.1 µM (top of the series) unless noted. A digest of the protocol: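 Inhibition of spike-mediated entry was scored in human ACE2-transfected Expi293F cells. Particles were MLV-pseudotyped with Wuhan-Hu-1 S carrying a 19-aa C-terminal deletion; signal was luciferase after two days, scaled between spike PP and fusion-protein-free PP.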
Potency is read from the fitted curve at half-maximal effect.

As to `NS(=O)(=O)NCCNc1nonc1C(=Nc1ccc(F)c(Br)c1)NO`, the Potency result in assay [1] was “inactive”. For the same molecule, the activity change, negative = inhibition in assay [2] is -14.4%.
The matching figures for `Nc1nc(F)nc2c1ncn2[C@@H]1O[C@H](COP(=O)(O)O)[C@@H](O)[C@@H]1O`: “inactive” and 0.103%.
Take `O=C1CC[C@H](N2Cc3c(OCc4ccc(CN5CCOCC5)cc4)cccc3C2=O)C(=O)N1`: the Potency result in assay [1] is “inactive”. The activity change, negative = inhibition in assay [2] was -23.3%.
The matching figures for `Cn1cc(-c2c[nH]c3ncnc(N4CCOCC4)c23)cn1`: “inactive” and -0.441%.
`CNC(=O)c1c(C)oc2cc(Oc3ncnc4cc(OC)c(OC)cc34)ccc12`: the Potency entry in assay [1] and in assay [2] was “inactive” throughout.
With `COc1nc(N)nc2c1ncn2C1OC(CO)C(O)C1O` (stereo not drawn), the Potency result in assay [1] is “inactive”. The activity change, negative = inhibition in assay [2] stood at 1.29%.
`Cc1ccc(NC(=O)Nc2nnc(Sc3ncnc4cc(OCCCN5CCOCC5)ccc34)s2)cc1`: the Potency entry in assay [1] and in assay [2] was “inactive” in each case.
In the case of `COc1cc2c(cc1OC)CN(CCc1ccc(-n3nnc(-c4cc(OC)c(OC)cc4NC(=O)c4cc(=O)c5ccccc5o4)n3)cc1)CC2`, in assay [1], the activity change, negative = cytotoxicity was 2.79% [at 0.702 µM] (inactive). Moreover, in assay [2], the activity change, negative = inhibition is 3.34% [at 0.702 µM].
With `O=C(O)c1ccccc1-c1ccc(/C=c2\sc3nc4cc(Br)cnc4n3c2=O)o1`, in assay [1], the Potency result is “inactive”. Besides, the activity change, negative = inhibition in assay [2] was -1.33% [at 27.1 µM].
The matching figures for `C[C@H](Nc1nc(N[C@H](C)C(F)(F)F)nc(-c2cccc(Cl)n2)n1)C(F)(F)F`: “inactive” and -8.78%.
The matching figures for `CC(=O)N1CCC[C@H]1C(=O)N[C@@H](Cc1cnc[nH]1)C(=O)N[C@@H](CO)C(=O)N[C@@H](CS)C(=O)N[C@@H](CC(N)=O)C(N)=O` (Ac-PHSCN-NH2): “inactive” and -1.41%.
Consider `CC(=O)[C@]1(N)Cc2c(O)c3c(c(O)c2[C@@H](O[C@H]2C[C@H](O)[C@H](O)CO2)C1)C(=O)c1ccccc1C3=O`, for which the Potency entry in assay [1] and in assay [2] was “inactive” in each case.
Consider `CCn1c(N)c(C(=O)NC)c(=O)c2ccc(C#CC(C)(O)COC)nc21` (stereo not drawn), for which, in assay [1], the Potency result was “inactive”. For the same molecule, the activity change, negative = inhibition in assay [2] stood at 2.21%.
The matching figures for `C=C1[C@H](OC(=O)/C=C(\C)CC)C[C@@H](C(C)C)[C@@H]2[C@H]([C@@H](C)OC(C)=O)C(=O)C[C@@H]12`: “inactive” and -14.8%.
The matching figures for `NC1=N[C@@]2(c3cc(NC(=O)c4ccc(F)cn4)ccc3F)COC[C@H]2CS1`: “inactive” and -18.7%.
For `CC(C)(C)C(=O)N1N=CC[C@H]1c1ccccc1`, the Potency result in assay [1] is “inactive”. Further, the activity change, negative = inhibition in assay [2] was -3.46%.
On to `N[C@@H](CCC(=O)O)C(=O)N[C@@H](Cc1c[nH]c2ccccc12)C(=O)O` (H-Glu-Trp-OH), for which the Potency entry in assay [1] and in assay [2] was “inactive” each time.
For the molecule `CO[C@H]1/C=C/O[C@@]2(C)Oc3c(C)c(O)c4c(O)c(c(/C=N/N5CCN(C)CC5)c(O)c4c3C2=O)NC(=O)/C(C)=C\C=C\[C@H](C)[C@H](O)[C@@H](C)[C@@H](O)[C@@H](C)[C@H](OC(C)=O)[C@@H]1C`, the Potency result in assay [1] is “inactive”. The activity change, negative = inhibition in assay [2] was -0.679%.
The matching figures for `O=C(Nc1ccc(-c2ccnc(Nc3ccc(N4CCOCC4)cc3)n2)cc1)C1CCCN1` (stereo not drawn): “inactive” and -3.33%.
The matching figures for `Cc1nn(C)c(COc2ccc(N3CCN(S(=O)(=O)N(C)C)CC3)cc2)c1-c1cccc2c(CCCOc3cccc4ccccc34)c(C(=O)O)n(CCN3CCOCC3)c12`: “inactive” and -18.4%.
With `CCn1nc(C2CCN(C(=O)CCO)CC2)nc1-c1cnc(N)c(-c2nnc(C(C)(C)C)o2)n1`, the Potency result in assay [1] is “inactive”.
Regarding `O=C1OC2(CCC(C(=O)Nc3ccn(-c4ccccc4F)n3)CC2)c2cnccc21` (stereo not drawn), the Potency result in assay [1] and in assay [2] was “inactive” in each case.
Take `COC1=C2C[C@H](C)C[C@H](OC)[C@H](O)[C@@H](C)/C=C(/C)[C@H](OC(N)=O)[C@@H](OC)/C=C\C=C(\C)C(=O)NC(=CC1=O)C2=O`: the Potency result in assay [1] and in assay [2] was “inactive” each time.
For the molecule `CC1Oc2cc(cnc2N)-c2c(nn(C)c2C#N)CN(C)C(=O)c2ccc(F)cc21` (stereo not drawn), in assay [1], the Potency entry was “inactive”. Moreover, in assay [2], the activity change, negative = inhibition was -19.3%.
Turning to `O=C1OC(COc2ccccc2[N+](=O)[O-])CC1Cc1ccccc1` (stereo not drawn), the Potency result in assay [1] was “inactive”. Besides, in assay [2], the activity change, negative = inhibition is -2.39%.
For `CC1=C2[N-][C@H]([C@H](CC(N)=O)[C@@]2(C)CCC(=O)NC[C@@H](C)OP(=O)([O-])O[C@H]2[C@@H](O)[C@@H](n3cnc4cc(C)c(C)cc43)O[C@@H]2CO)[C@]2(C)N=C(C(C)=C3N=C(C=C4N=C1[C@@H](CCC(N)=O)C4(C)C)[C@@H](CCC(N)=O)[C@]3(C)CC(N)=O)[C@@H](CCC(N)=O)[C@]2(C)CC(N)=O.O.[Co+2]`, the Potency entry in assay [1] is “inactive”. Besides, the activity change, negative = inhibition in assay [2] was -20.3%.
As for `Cc1cc(-c2nc3cc(F)ccc3s2)ccc1NC(=O)[C@@H](N)CCCCN`, the Potency in assay [1] was 22.4 µM (active); in assay [2], 28.2 µM (active).
Regarding `Cc1c(F)ccc(C(=O)Nc2cc([N+](=O)[O-])ccc2N2CCN(C)CC2)c1Cl`, the Potency result in assay [1] was “inactive”. Moreover, the activity change, negative = inhibition in assay [2] was -18.7%.
The matching figures for `COc1ccccc1C(=O)Nc1cc2c(cc1N1CCCCC1)n(C)c(=O)n2C`: “inactive” and -21.1%.
As for `C=CC(=O)Nc1cc(N2CCN(CC)CC2)ccc1Nc1cc(N(C)C(=O)Nc2c(Cl)c(OC)cc(OC)c2Cl)ncn1`, the Potency result in assay [1] was “inactive”. For the same molecule, the activity change, negative = inhibition in assay [2] is -6.15%.
On to `CC(C)(c1ccc(OCC(O)CO)cc1)c1ccc(OCC(O)CCl)cc1` (stereo not drawn), for which, in assay [1], the Potency result is “inactive”. Moreover, the activity change, negative = inhibition in assay [2] is -34.4%.
The matching figures for `Cc1ccccc1-n1nc(-c2c(-c3ccc(F)cc3)nn3c2NC[C@@H](CO)C3)ccc1=O`: “inactive” and -24.3%.
The matching figures for `COC(=O)/C=C/C(=O)N(O)CCCCNCc1ccc(COC(=O)Nc2cccc3ccccc23)cc1`: “inactive” and -27.1%.
For `O=C(CCNC(=O)c1ccc(OC(F)(F)F)cc1)N[C@@H]1CCCc2ccccc21`, the Potency result in assay [1] was “inactive”. Also, the activity change, negative = inhibition in assay [2] was determined as 4.82%.
The matching figures for `Cc1onc(-c2ccc(F)cc2)c1COc1ccc(C(=O)N2CCS(=O)(=O)CC2)cn1`: “inactive” and -25.8%.
Regarding `Cc1c(F)cccc1NC(=O)Nc1ccc(Cl)c(S(=O)(=O)[C@H]2CCCNC2)c1O`, the Potency entry in assay [1] and in assay [2] was “inactive” throughout.
`C[C@@H]1Cc2c([nH]c3ccccc23)[C@@H](c2c(F)cc(/C=C/C(=O)O)cc2F)N1CC(C)(C)F`: the Potency entry in assay [1] is “inactive”.
With `OCc1ccccc1O[C@@H]1O[C@H](CO)[C@@H](O)[C@H](O)[C@H]1O`, the Potency result in assay [1] was “inactive”. For the same molecule, the activity change, negative = inhibition in assay [2] was -12.3%.
The matching figures for `CC1(C)O[C@@H]2C[C@H]3[C@@H]4CCC5=CC(=O)C=C[C@]5(C)[C@H]4[C@@H](O)C[C@]3(C)[C@]2(C(=O)CO)O1`: “inactive” and 4.23%.
For `Cc1c(NC(=O)c2cc3c(s2)CCCC3)cccc1-c1cn(C)c(=O)c(Nc2ccc(C3C(=O)N(C)CCN3C)cc2)n1` (stereo not drawn), the Potency entry in assay [1] and in assay [2] was “inactive” throughout.
`COc1ccnc2[nH]cc(C(=O)C(=O)N3CCN(C(=O)c4ccccc4)C[C@H]3C)c12`: the Potency result in assay [1] is “inactive”. In addition, the activity change, negative = inhibition in assay [2] is -5.46%.
As for `C=CC(=O)Nc1ccc2ncnc(Nc3cccc(Br)c3)c2c1`, the values for the Potency in assay [1] and in assay [2] were 14.1 µM (active) and 7.94 µM (active), respectively.
For the molecule `CONC(=O)Nc1ccc(-c2sc3c(c2CN(C)C)c(=O)n(-c2ccc(OC)nn2)c(=O)n3Cc2c(F)cccc2F)cc1`, the Potency result in assay [1] is “inactive”. In addition, in assay [2], the activity change, negative = inhibition is -24.2%.
Consider `COc1cccc(Nc2ncnn3ccc(CN4CC[C@@H](N)[C@H](O)C4)c23)c1`, for which the Potency result in assay [1] and in assay [2] was “inactive” throughout.
Turning to `CC(C)n1cc(-c2ccc3c(c2)N(C)CC3)c2c(NS(=O)(=O)c3ccn(C)n3)ccnc21`, the Potency result in assay [1] is “inactive”. Besides, the activity change, negative = inhibition in assay [2] was -1.94%.
On to `CCN1CCN(Cc2ccc(NC(=O)c3ccc(C)c(NC(=O)c4cncc(-c5cccs5)c4)c3)cc2C(F)(F)F)CC1`, for which the figures for the Potency in assay [1] and in assay [2] were 31.6 µM (active) and 3.16 µM (active), respectively.
On to `CCN(c1cc(-c2ccc(CN3CCOCC3)cc2)cc(C(=O)NCc2c(C)cc(C)[nH]c2=O)c1C)C1CCOCC1`, for which the Potency result in assay [1] and in assay [2] was “inactive” throughout.
For the molecule `COc1cc([C@@H](CC(=O)O)c2ccc(C)c(CN3C[C@@H](C)Oc4ccccc4S3(=O)=O)c2)cc2nnn(C)c12`, the Potency entry in assay [1] is “inactive”. Besides, the activity change, negative = inhibition in assay [2] is 2.13%.
The matching figures for `CC1c2cccc(O)c2C(O)=C2C(=O)C3(O)C(O)=C(C(N)=O)C(=O)C(N(C)C)C3C(O)C21` (stereo not drawn): “inactive” and -15.9%.
The matching figures for `Cc1ccc(-c2nc(N)nc3c2nnn3Cc2cccc(CO[C@H]3CCOC3)n2)o1`: “inactive” and -15.2%.
The matching figures for `Cc1ccc(NC(=O)[C@H]2CCCN(C(=O)c3c(C)cccc3F)[C@H]2c2ccc(NC3CCCC3)cc2)cc1C(F)(F)F`: “inactive” and -27.6%.
For the molecule `Nc1ncnc2c1ncn2[C@@H]1O[C@H](CO)C[C@H]1O`, the Potency result in assay [1] is “inactive”. Further, in assay [2], the activity change, negative = inhibition is -13%.
The matching figures for `Cc1c(F)cc(C(=O)NC2CC2)cc1-c1c(F)cn2c(C(C)(C)C)nnc2c1F`: “inactive” and 3.6%.
On to `CO[C@H]1/C=C/O[C@@]2(C)Oc3c(C)c(O)c4c(O)c(c5c(c4c3C2=O)=NC2(CCN(CC(C)C)CC2)N=5)NC(=O)/C(C)=C/C=C/[C@H](C)[C@H](O)[C@@H](C)[C@@H](O)[C@@H](C)[C@H](OC(C)=O)[C@@H]1C`, for which the Potency result in assay [1] and in assay [2] was “inactive” throughout.
`Cn1c(-c2ccccc2C(F)(F)F)nnc1C12CCC(c3noc(C4CC(F)(F)C4)n3)(CC1)CC2`: the Potency result in assay [1] was “inactive”. In addition, the activity change, negative = inhibition in assay [2] is -12.8%.
The matching figures for `Cc1[nH]nc2ncc(C(=O)N3CCC[C@H]3c3ccc(Cl)cc3)cc12`: “inactive” and -17.3%.
The matching figures for `CCOc1cc(/C=C2/C(=O)N(c3ccccc3)N=C2C)cc(Cl)c1OCC(=O)OC`: “inactive” and -12.7%.
Consider `Nc1ncnc2c1C(=O)N(c1ccc(C3CCC(CC(=O)O)CC3)cc1)CCO2` (stereo not drawn), for which the Potency entry in assay [1] is “inactive”. The activity change, negative = inhibition in assay [2] is -0.016%.
Regarding `C[C@H](NC(=O)/C(C#N)=C/c1cccc(Br)n1)c1ccccc1`, the Potency in assay [1] is 28.2 µM (active); in assay [2], 35.5 µM (active).
Regarding `O=C(NNc1ccccc1)c1ccncc1`, in assay [1], the Potency entry is “inactive”. In addition, the activity change, negative = inhibition in assay [2] was -19.4%.
